{"source": "paper PMC5540273", "about": "(PLoS ONE, 2017);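 further: kd values determined as follow-up on hits from a single-replicate KINOMEscan panel screen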", "key": {"[1]": {"system": "FGFR2"}, "[2]": {"system": "FLT3"}, "[3]": {"system": "FLT4"}, "[4]": {"system": "FRK"}, "[5]": {"system": "GAK"}, "[6]": {"system": "T1, JNK1", "T1 construct": "gene MAPK8"}, "[7]": {"system": "T2, GRK2", "T2 construct": "gene ADRBK1"}, "[8]": {"system": "T3, GRK3", "T3 construct": "gene ADRBK2"}, "[9]": {"system": "GRK4"}, "[10]": {"system": "T4, HASPIN", "T4 construct": "gene GSG2"}, "[11]": {"system": "T5, IKK-beta", "T5 construct": "gene IKBKB"}, "[12]": {"system": "HIPK3"}, "[13]": {"system": "HUNK"}, "[14]": {"system": "ICK"}, "[15]": {"system": "IGF1R"}, "[16]": {"system": "T6, IKK-epsilon", "T6 construct": "gene IKBKE"}, "[17]": {"system": "JAK1(JH1domain-catalytic)"}, "[18]": {"system": "JAK3(JH1domain-catalytic)"}, "[19]": {"system": "JAK1(JH2domain-pseudokinase)"}}, "data": [{"smiles": "CCC(CC)(CC)n1cnc2c(N)ncnc21", "note": "[SKF-97620]", "values": [{"measurement": "Kd", "setting": "[1]", "value": "> 10000", "unit": "nM"}]}, {"smiles": "FC(F)(F)c1ccc(-c2nn3ncccc3c2-c2ccnc(Nc3cccc(C(F)(F)F)c3)n2)cc1", "note": "[GW828205]", "values": [{"measurement": "Kd", "setting": "[1]", "value": "> 10000", "unit": "nM"}]}, {"smiles": "O=C(Nc1n[nH]c2nc(-c3ccco3)c(Br)cc12)c1ccc(CN2CCCC2)cc1.O=C(O)[C@H](O)[C@@H](O)C(=O)O", "note": "[SB-742352]", "values": [{"measurement": "Kd", "setting": "[2]", "value": 45, "unit": "nM"}]}, {"smiles": "COc1ccc(NC(=O)Nc2ccc(C)c(-c3ccc(C(=O)Nc4ccncc4)cc3)c2)cc1", "note": "[GSK1398475]", "values": [{"measurement": "Kd", "setting": "[2]", "value": 2200, "unit": "nM"}]}, {"smiles": "Cl.O=S(=O)(c1cccc(F)c1)c1ccc(Nc2ncnc3cc(Br)sc23)cc1Cl", "note": "[GSK306886]", "values": [{"measurement": "Kd", "setting": "[3]", "value": "> 10000", "unit": "nM"}]}, {"smiles": "Cc1ccc(NC(=O)c2cccc(C#N)c2)cc1-c1ccc(C(=O)Nc2ccncc2)cc1", "note": "[GSK1398463]", "values": [{"measurement": "Kd", "setting": "[4]", "value": 190, "unit": "nM"}]}, {"smiles": "COC(=O)c1c(-c2ccccc2)c2cc(Cl)ccc2c(=O)n1Cc1ccc(S(C)(=O)=O)cc1", "values": [{"measurement": "Kd", "setting": "[5]", "value": "> 10000", "unit": "nM"}, {"measurement": "Kd", "setting": "[6]", "value": 61, "unit": "nM"}]}, {"smiles": "CCc1nc(-c2cccc(N(C)S(=O)(=O)c3ccccc3)c2)c(-c2ccnc(Nc3ccc(N4CCN(C(C)=O)CC4)nc3)n2)s1", "note": "[GSK1645895]", "values": [{"measurement": "Kd", "setting": "[5]", "value": 250, "unit": "nM"}]}, {"smiles": "CNc1nccc(-c2c(-c3ccc(F)cc3)ncn2C2CCN(C)CC2)n1", "note": "[SB-222903]", "values": [{"measurement": "Kd", "setting": "[7]", "value": "> 10000", "unit": "nM"}]}, {"smiles": "COc1ccc(NC(=O)c2ccc(-c3cc(-c4nnc(C)o4)ccc3C)cc2)cc1", "note": "[GW595885]", "values": [{"measurement": "Kd", "setting": "[8]", "value": "> 10000", "unit": "nM"}]}, {"smiles": "Cn1cc(-c2ccc3c(c2)CCN3C(=O)Cc2cccc(C(F)(F)F)c2)c2c(N)ncnc21", "note": "[GSK2606414]", "values": [{"measurement": "Kd", "setting": "[9]", "value": "> 10000", "unit": "nM"}]}, {"smiles": "Cl.Cl.c1ccc(-c2cc3ccncc3cc2OC2CCNCC2)cc1", "note": "[GSK1122999]", "values": [{"measurement": "Kd", "setting": "[10]", "value": 90, "unit": "nM"}, {"measurement": "Kd", "setting": "[11]", "value": 24, "unit": "nM"}]}, {"smiles": "Nc1nc(-c2cccnc2)c(-c2ccnc3ccccc23)s1", "note": "[GW684083]", "values": [{"measurement": "Kd", "setting": "[10]", "value": 650, "unit": "nM"}]}, {"smiles": "Nc1n[nH]c2nnc(-c3ccccc3)cc12", "note": "[SB-517389]", "values": [{"measurement": "Kd", "setting": "[12]", "value": 290, "unit": "nM"}]}, {"smiles": "COC(=O)c1cccc(NC(=O)NCCNc2ccnc(Nc3ccc(F)cc3)n2)c1", "note": "[GSK1379883]", "values": [{"measurement": "Kd", "setting": "[13]", "value": "> 10000", "unit": "nM"}]}, {"smiles": "O=C(Nc1ccccc1F)NC1CCN(c2ccnc(Nc3ccc(F)cc3)n2)C1", "note": "(centres unmarked) [GSK1379722]", "values": [{"measurement": "Kd", "setting": "[14]", "value": "> 10000", "unit": "nM"}, {"measurement": "Kd", "setting": "[15]", "value": "> 10000", "unit": "nM"}]}, {"smiles": "Nc1nc(-c2ccc3c(N)n[nH]c3c2)cc(N2CCC[C@@H](C(=O)Nc3ccccc3)C2)n1.O=C(O)C(F)(F)F.O=C(O)C(F)(F)F", "note": "[GSK2288359]", "values": [{"measurement": "Kd", "setting": "[15]", "value": "> 10000", "unit": "nM"}]}, {"smiles": "CCc1nc(-c2cccc(C)c2)c(-c2ccnc(NC(=O)c3ccccc3)c2)s1", "values": [{"measurement": "Kd", "setting": "[16]", "value": "> 10000", "unit": "nM"}]}, {"smiles": "C[C@@H]1CCN(C(=O)CO)C[C@@H]1N(C)c1ncnc2[nH]ccc12", "values": [{"measurement": "Kd", "setting": "[17]", "value": 120, "unit": "nM"}, {"measurement": "Kd", "setting": "[18]", "value": 3.6, "unit": "nM"}]}, {"smiles": "CC(=O)Nc1n[nH]c2ncc(-c3ccccc3)cc12", "note": "[SB-548492]", "values": [{"measurement": "Kd", "setting": "[19]", "value": 380, "unit": "nM"}]}, {"smiles": "CC(C)(C)c1ccc(-n2cnc3c(N)ncnc32)cc1", "note": "[SKF-97263]", "values": [{"measurement": "Kd", "setting": "[19]", "value": 250, "unit": "nM"}]}, {"smiles": "CN1c2ccc(-c3ccc(C(=O)NCCO)cc3)cc2-c2[nH]ncc2S1(=O)=O", "values": [{"measurement": "Kd", "setting": "[18]", "value": 6800, "unit": "nM"}]}]}
